Bioassay records from PubChem.
This is a sample that favours compounds with a hit; in the whole collection about 4.6% have one here.
D1 potentiator: human D1 dopamine receptor positive modulation. HEK293 TREx D1 cells, calcium flux, dopamine EC20 potentiation. 360,000 compounds, 0.036% hits. potentiation, % at 10 µM; in the data active = potentiation above about 30%; note: 0% is about no effect
TRHR enhancer: TRH receptor (human) allosteric enhancement; P34981; TRHR cells, fluo-8 calcium fluorescence, EC20 TRH enhancement; enhancement, % at 2 µM; 360,000 compounds, 0.66% hits; AID 493056; in the data active = enhancement above about 30%; note: 0% is about no effect
Target sequence (P34981 whole entry, looked up): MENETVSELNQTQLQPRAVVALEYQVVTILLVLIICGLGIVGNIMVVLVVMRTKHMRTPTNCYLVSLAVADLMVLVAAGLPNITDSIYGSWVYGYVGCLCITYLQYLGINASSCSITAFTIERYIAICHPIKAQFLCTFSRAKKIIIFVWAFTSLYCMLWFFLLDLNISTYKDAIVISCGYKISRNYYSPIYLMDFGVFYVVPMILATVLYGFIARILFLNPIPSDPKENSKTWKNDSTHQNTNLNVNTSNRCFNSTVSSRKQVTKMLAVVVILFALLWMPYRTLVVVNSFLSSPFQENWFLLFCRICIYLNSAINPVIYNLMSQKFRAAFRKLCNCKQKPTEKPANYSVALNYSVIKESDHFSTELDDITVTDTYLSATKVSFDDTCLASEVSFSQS
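Enhancer read-out: after compound pinning and an initial kinetic agonist-mode read, an EC20 of TRH (10 nM final) was injected and fluo-8 calcium signal (Ex 480/Em 530) followed at 1 s/cycle for 100 cycles in TRHR-expressing cells.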
D1 agonist: human D1 receptor agonism; HEK293 T-REx D1 cells, calcium flux, agonist mode; activation, % at 2 µM; 360,000 compounds, 1% hits; note: 0% is about no effect
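Inducible HEK293 T-REx D1 cells, force-coupled to calcium signalling, were plated at 4000 cells/well with tetracycline and held overnight at 30 C. After no-wash calcium dye loading, compound-evoked calcium rise over 180 s flagged agonists.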
D1 antagonist: human D1 dopamine receptor antagonism; activity change, negative = inhibition, % at 10 µM; HEK293 TREx D1 cells, calcium flux, dopamine EC80; stronger effect = lower value; 360,000 compounds, 3.2% hits; P21728; in the data active = activity change below about -30%; note: % is set by controls: 0 for no effect and ±100 for the full control effect
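Inducible Hek293 Trex D1 cells (tetracycline, overnight, 30 C). Calcium dye 30–90 min RT. Antagonist mode: EC80 dopamine added after 180 s compound read.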
TRHR agonist: activates the human TRH receptor; 360,000 compounds, 0.18% hits; AID 493084; TRHR cells, calcium flux fluo-8, FDSS agonist mode; activation, % at 2 µM; P34981; note: 0% is about no effect
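Fluo-8-loaded TRHR cells; 10 s baseline, compound added, kinetic Ca2+ fluorescence read 1/s, agonist mode.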
* = called active by the depositor; x = not tested or not shown; ! = not active in a repeat. Cut-off read from the data, not from the text of the source, unless noted: active = activation above about 30%; inactive = the rest.

SMILES | D1 potentiator | TRHR enhancer | D1 agonist | D1 antagonist | TRHR agonist
CCN(CC)c1nn2c(=O)c(C(=O)NCCc3ccc(C)cc3)cnc2s1 | -5 | -13 | 0 | 8 | 0
CCOc1ccccc1NC1=CC(=O)CC(c2ccccc2)C1 (centres undefined) | 3 | -1 | 4 | -31* | -1
Cc1cc(NC(=O)CN2C(=O)c3ccccc3S2(=O)=O)no1 | -4 | 30* | 2 | 18 | 0
CC(NC(=O)CN1C(=O)NC2(CCCC2)C1=O)c1ccc2ccccc2c1 (centres undefined) | -11 | 11 | -1 | 20 | 0
CCOc1ccccc1OCC(=O)OCC(=O)NNC(=O)c1ccc([N+](=O)[O-])cc1 | -3 | 30* | 6 | -16 | 0
COc1ccc(OC)c(NC(=O)CSc2cn(CC(=O)N3CCOCC3)c3ccccc23)c1 | -2 | -5 | 1 | -2 | 0
COc1ccc2c(c1)C(C)=CC(C)(C)N2S(=O)(=O)c1ccc(NC(C)=O)cc1 | -1 | 4 | 11 | 1 | 3
Cc1occc1C(=O)N(C)CC1CCCN(CCc2ccccc2F)C1 (centres undefined) | -5 | 18 | 3 | -32* | -1
CCOc1ccccc1CNC(=O)Cn1nc(N2CCN(c3ccccc3)CC2)ccc1=O | 0 | -5 | 2 | -14 | 0
CCCn1c2ccccc2c2cnn(CC(=O)Nc3cccc(C(=O)OCC)c3)c(=O)c21 | 5 | 6 | 8 | -2 | -1
COc1ccc(C(=O)NC2CC2)cc1OC1CCN(Cc2ccccc2O)CC1 | -23 | -10 | 2 | -38* | 0
CC1CCN(C(=O)COc2cccc3c2CCN(C)C3=O)CC1 | -6 | -2 | 0 | -32* | 0
COc1ccc(/C(C)=N/N=C2/NC(=O)CC(C(=O)O)S2)cc1F (centres undefined) | -11 | -16 | 1 | -31* | 0
CCOC(=O)N1CCN(C(=O)c2nc3ccccc3s2)CC1 | 4 | -1 | 4 | -34* | 0
CC(=O)Nc1ccc(S(=O)(=O)N2CCC(c3nnc(-c4ccc(C)cc4)o3)CC2)cc1 | -13 | 1 | 2 | -33* | 0
Cc1cc(C)c(S(=O)(=O)N2CCC(N3CCN(Cc4ccccc4)C(=O)C3=O)CC2)c(C)c1 | -4 | -3 | 1 | 10 | -1
CC(OC(=O)Cc1cccc(C(F)(F)F)c1)C(=O)Nc1ccc(Cl)cn1 (centres undefined) | -5 | 0 | 5 | -2 | -1
Cc1ccc(OCC(=O)Nc2ccc3[nH]c(=O)sc3c2)cc1 | -3 | 21 | 10 | -27 | -1
C=CCNc1ncnc2c1[nH]c1ccc(C)cc12 | -8 | -5 | 12 | -32* | 0
O=C(CCn1c(=O)[nH]c2ccsc2c1=O)N1CCN(c2cccc(Cl)c2)CC1 | -7 | 8 | 1 | -50* | -2
CCOc1ccc(NC(=O)Nc2cc(C(C)C)c(O)cc2C)cc1 | -5 | -15 | 0 | -47* | 0
Cc1ccc(NC(=O)COC(=O)Cc2c[nH]c3ccccc23)cc1C | -4 | 7 | 1 | -75* | 0
O=C(NCc1ccccc1Cl)c1ccc(CSCc2ccccc2Cl)o1 | -2 | -4 | 28 | 0 | 2
C=CCN(c1ccccc1Cl)S(=O)(=O)c1cccc(C(=O)NCCc2ccc(OC)cc2)c1 | -8 | 1 | 3 | -32* | 1
CCN(Cc1nc(-c2ccc(OC)c(OC)c2)no1)S(=O)(=O)c1ccc(OC)cc1 | 2 | -4 | 1 | -34* | 0
SMILES | D1 potentiator | TRHR enhancer | D1 agonist | D1 antagonist | TRHR agonist
CCC(=O)Nc1cccc(C(=O)OCC(=O)c2ccccc2Cl)c1 | 0 | -1 | 2 | -37* | 1
COc1ccc(-c2[nH]ncc2C(=O)NCc2ccccc2OC)cc1 | -6 | 3 | 6 | 13 | 0
O=C(Nc1ccc(N2CCN(Cc3ccccc3)CC2)cc1)c1ccco1 | -4 | -4 | 4 | -30* | 0
COc1cc(OC)cc(C(=O)NCCn2ccc3ccccc32)c1 | -5 | -3 | 3 | -16 | -1
CCSC1=NCCN1C(=O)Cc1ccc(-c2ccccc2)cc1 | -4 | 0 | 4 | -44* | 0
Cc1ccc(C(=O)N2CC=C(c3ccccc3)CC2)s1 | 3 | 1 | 3 | 4 | -1
CCn1cc2nc(SCC(=O)Nc3ccc(C)cc3C)n(Cc3ccc(C)cc3)c(=O)c2n1 | -6 | -8 | 9 | -6 | 1
OCCN1CCN(C(c2ccc(Cl)cc2Cl)c2sc3nc(-c4ccco4)nn3c2O)CC1 (centres undefined) | 2 | -10 | -2 | x | 0
CCOC(=O)c1ccc(NC(=O)CC2COc3ccccc3O2)cc1 (centres undefined) | 1 | 10 | 0 | -30* | 1
Cc1c(C#N)c(=O)c(-[n+]2ccccc2)c([S-])n1-c1ccc(Cl)cc1 | -1 | 33* | 3 | 14 | 1
Cc1ccc(S(=O)(=O)NCCN2CCN(S(=O)(=O)c3ccccc3Cl)CC2)cc1 | -7 | -6 | 7 | -53* | 0
COc1ccc(CCNC(=O)CCCn2nc(C)c3sc4ccccc4c3c2=O)cc1OC | 2 | 5 | 1 | 13 | 0
CC(=O)Nc1nonc1-c1nnc(SCC(=O)Nc2ccccc2Cl)n1C | 1 | 29 | -2 | 7 | -1
CC(=O)c1ccc(N2CCN(S(=O)(=O)c3ccc4c(c3)CC(C)N4C(C)=O)CC2)cc1 (centres undefined) | -4 | -8 | 11 | -48* | 0
O=C(CNC(=O)Cc1ccccc1)NCC(=O)OCc1ccc(C(=O)c2ccccc2)cc1 | 1 | -5 | 4 | -63* | -1
COc1ccc(-n2c(Cc3ccccc3)nnc2SCc2nc(-c3cccs3)no2)cc1 | -1 | -1 | 10 | -10 | 1
CCCc1nn2c(=O)cc(COC(=O)c3ccccc3NC(=O)COc3ccccc3F)nc2s1 | 1 | 11 | 0 | -8 | -2
N#Cc1cc2ccccc2nc1N | 1 | -3 | 2 | 11 | 1
COc1ccc(OC)c(C(=O)Cn2nnc3ccccc3c2=O)c1 | -5 | 39* | -1 | 1 | 0
Cc1cc(C)cc(C(=O)NCCc2sc(-c3ccc(F)cc3)nc2C)c1 | 0 | -3 | 2 | -21 | 0
Cc1ccccc1NC(=O)C1CCN(S(=O)(=O)c2c(C)noc2/C=C/c2ccco2)CC1 | 5 | -8 | 0 | -33* | 0
Cc1ccc(C(=O)c2oc3ccccc3c2NC(=O)c2cc(-c3ccc(Cl)cc3)on2)cc1 | 1 | -2 | 2 | -4 | 0
O=[S+]([O-])(c1ccc(-c2ccccc2)cc1)N1CCN([S+](=O)([O-])c2ccc3c(c2)OCCO3)CC1 | -2 | -3 | 1 | 4 | 2
O=C(Nc1ccc(Br)cc1)c1ccc(N2C(=O)C3CCCCC3C2=O)cc1 (centres undefined) | -6 | 3 | 4 | -37* | 1
CCOC(=O)SC1=N/C(=C\c2ccc(N(C)C)cc2)C(=O)S1 | -3 | 3 | 33* | -8 | 11
